Assay outcomes as filed in PubChem BioAssay.
SKKanGAS inh: SKKanGAS growth inhibition. 300,000 tested, 1.3% active. S. pyogenes SKKanGAS, kanamycin growth, BacTiter-Glo, 6 h. inhibition, % at 7.5 µM;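 active = mean replicate score, as percent of positive control median, at least 50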;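 note: strain carries kanamycin resistance gene driven by streptokinase promoter and grows in 40 µg/ml kanamycin; loss of luminescence reflects streptokinase promoter inhibition or plain growth inhibition; 0% = median of DMSO wells and 100% = positive control at its reference dose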
TIM10 inh: inhibits growth of TIM10 yeast strain | S. cerevisiae TIM10 strain growth, BacTiter-Glo luminescence, 24 h | inhibition, % at 10 µM | 330,000 tested, 1.4% active | AID 463195;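 active = inhibition of 40% or more at the single tested concentration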;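 note: wild-type TIM10 isogenic control strain grown at permissive 25 °C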
PfHsp90 set2: growth inhibition of yeast expressing Plasmodium Hsp90. S. cerevisiae expressing PfHsp90, BacTiter-Glo ATP, 48 h; yeast lacking PDR1 and PDR3 efflux regulators. inhibition, % at 9.4 µM. 310,000 tested, 0.32% active. AID 504621;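 active = every replicate shows inhibition above about 80%, whatever the replicate mean, limit read from the data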;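 note: 0% = DMSO neutral controls and 100% = 20 µM radicicol positive controls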
NALP1 yeast inh: inhibitors of NALP1 inflammasome in yeast | S. cerevisiae NALP1/ASC/caspase-1 growth, X-gal OD620, 72 h | inhibition, % at 10 µM | 280,000 tested, 0.61% active | AID 2071; in the data active = inhibition mostly above about 24%, no sharp cut-off; inactive = mostly below about 32%
tim10-1 inh: growth inhibitors of tim10-1 mutant yeast. S. cerevisiae tim10-1 ts strain growth, BacTiter-Glo, 24 h. inhibition, % at 20 µM. 330,000 tested, 2.2% active. AID 463190;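 active = inhibition of at least 40%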;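 note: mutant grown at 25 °C; 0% = DMSO wells with yeast and 100% = wells holding no yeast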
tim23-1 inh: tim23-1 yeast growth inhibition | S. cerevisiae tim23-1 growth, BacTiter-Glo luminescence, 24 h | inhibition, % at 20 µM | 330,000 tested, 1.3% active;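 active = growth inhibition of the mutant yeast at or above 50%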;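 note: temperature-sensitive mutant grown at 25 °C; plate controls were DMSO-treated mutant yeast for no effect and medium wells lacking yeast for full effect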
tim10-1 confirm: tim10-1 yeast growth inhibition, confirmed. 7,400 tested, 56% active. S. cerevisiae tim10-1 ts strain growth, BacTiter-Glo, 24 h. shares compounds with tim10-1 inh. inhibition, % at 20 µM;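 active = inhibition of yeast growth at or above a set limit in either of two repeat tests at 20 µM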;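 note: tim10-1 mutant grown at permissive 25 °C to find synthetic lethal compounds; 0% = DMSO yeast wells and 100% = medium wells without yeast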
TIM10 conf: TIM10 yeast growth inhibition, confirmed. AID 463215. 4,600 tested, 63% active. inhibition, % at 10 µM. shares compounds with TIM10 inh. S. cerevisiae tim10 strain growth, BacTiter-Glo luminescence, 24 h;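 active = inhibition of yeast growth at or above a set limit in either of two replicates at 10 µM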;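 note: this counterscreen used the strain with wild-type TIM10; 0% = yeast with DMSO and 100% = medium wells lacking yeast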
tim23-1 confirm: confirmation of tim23-1 mutant yeast growth inhibitors | inhibition, % at 20 µM | 4,400 tested, 83% active | AID 463218 | S. cerevisiae tim23-1 growth, BacTiter-Glo luminescence, 24 h | shares compounds with tim23-1 inh;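 active = inhibition above about 39% in either of two replicate wells at 20 µM, limit read from the data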;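 note: temperature-sensitive tim23-1 mutant grown at 25 °C; 0% = DMSO wells with yeast and 100% = medium wells without yeast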
* marks the source's active call; other numbers are inactive results. A selection: hits, their analogues and other compounds. The true share with any hit is near 4.8%.

What do the screens show for `COc1ccc2noc3c2c1C(=O)c1ccccc1-3`?
SKKanGAS inh: 5; TIM10 inh: 39; PfHsp90 set2: 0; tim10-1 inh: 61*; tim23-1 inh: 69*; tim10-1 confirm: 71*; tim23-1 confirm: 72*

What do the screens show for `COc1ccc(N2C(=O)/C(=C\c3ccco3)N=C2SCC(=O)NC(C)C)cc1Cl`?
SKKanGAS inh: 10; TIM10 inh: 18; PfHsp90 set2: 24; NALP1 yeast inh: 25; tim10-1 inh: 22; tim23-1 inh: 44

How did Nc1cc2c(cc1Cl)-c1ccccc1C2=NO do in these assays?
PfHsp90 set2: 10

How did CCC1(C)N=C(c2ccc3c(c2)OCO3)CC(c2ccccc2O)N1 (stereo unspecified) do in these assays?
SKKanGAS inh: -1; TIM10 inh: 23; PfHsp90 set2: -3; NALP1 yeast inh: 4; tim10-1 inh: 33; tim23-1 inh: 20

What do the screens show for `CC1=CC(C)(C)N(C(=O)CN2C(=O)c3ccccc3C2=O)c2ccccc21`?
SKKanGAS inh: 15; TIM10 inh: 40*; PfHsp90 set2: 16; NALP1 yeast inh: 43; tim10-1 inh: 43*; tim23-1 inh: 60*; tim10-1 confirm: 28; TIM10 conf: 18; tim23-1 confirm: 51*

How did CCOC(=O)N1C(=O)[C@](c2ccc(Cl)cc2)(C(C)C)N1C(=O)OCC do in these assays?
SKKanGAS inh: 8; TIM10 inh: 39; PfHsp90 set2: -16; NALP1 yeast inh: 13; tim10-1 inh: 42*; tim23-1 inh: 61*; tim10-1 confirm: 42*; tim23-1 confirm: 56*

What do the screens show for `O=C(/C=C/c1ccc2c(c1)OCCCO2)c1ccccc1O`?
SKKanGAS inh: 12; TIM10 inh: 60*; PfHsp90 set2: 32; NALP1 yeast inh: 61; tim10-1 inh: 53*; tim23-1 inh: 50*; tim10-1 confirm: 46*; TIM10 conf: -8; tim23-1 confirm: 35

How did Cn1c(-c2ccc(Br)cc2)cnc1NCc1ccc(C#N)cc1 do in these assays?
SKKanGAS inh: 1; TIM10 inh: -173; PfHsp90 set2: -1; NALP1 yeast inh: 7; tim10-1 inh: -155; tim23-1 inh: -191

How did O=C(CCSc1ccccc1Cl)Nc1cccc([N+](=O)[O-])c1 do in these assays?
SKKanGAS inh: -4; TIM10 inh: 52*; PfHsp90 set2: 13; NALP1 yeast inh: 18; tim10-1 inh: 56*; tim23-1 inh: 54*; tim10-1 confirm: 50*; TIM10 conf: 29; tim23-1 confirm: 62*

What do the screens show for `CCSc1ncc(/C=N/Nc2ccc(Cl)cc2)n1C`?
SKKanGAS inh: 4; TIM10 inh: -29; NALP1 yeast inh: 27; tim10-1 inh: 46*; tim23-1 inh: 70*; tim10-1 confirm: 6; tim23-1 confirm: 63*

Results for COc1ccc2oc(/C=C/N(C)C)c(C(=O)c3ccc(Cl)cc3)c2c1 ?
SKKanGAS inh: 27; TIM10 inh: 29; PfHsp90 set2: 112*; NALP1 yeast inh: 15; tim10-1 inh: 45*; tim23-1 inh: 50*; tim10-1 confirm: 21; tim23-1 confirm: 51*

How did Cc1ccccc1CSCCNC(=O)c1ccccc1 do in these assays?
SKKanGAS inh: -3; TIM10 inh: -14; PfHsp90 set2: -9; NALP1 yeast inh: 39; tim10-1 inh: 18; tim23-1 inh: 9

What do the screens show for `Cc1ccc(C)c(NC(=O)COC(=O)CCc2ccc(S(=O)(=O)N3CCOCC3)cc2)c1`?
SKKanGAS inh: 0; TIM10 inh: 5; PfHsp90 set2: -11; NALP1 yeast inh: 3; tim10-1 inh: 11; tim23-1 inh: 10
